Among the data in ChEMBL document CHEMBL5308504, “Tm Shift (DSF) assay results for EUbOPEN Chemogenomics Library” (2023) are ΔTm values, retold here.

The experiment addresses T1, Transcription intermediary factor 1-alpha (Homo sapiens) (UniProt O15164).
T1 sequence (whole entry): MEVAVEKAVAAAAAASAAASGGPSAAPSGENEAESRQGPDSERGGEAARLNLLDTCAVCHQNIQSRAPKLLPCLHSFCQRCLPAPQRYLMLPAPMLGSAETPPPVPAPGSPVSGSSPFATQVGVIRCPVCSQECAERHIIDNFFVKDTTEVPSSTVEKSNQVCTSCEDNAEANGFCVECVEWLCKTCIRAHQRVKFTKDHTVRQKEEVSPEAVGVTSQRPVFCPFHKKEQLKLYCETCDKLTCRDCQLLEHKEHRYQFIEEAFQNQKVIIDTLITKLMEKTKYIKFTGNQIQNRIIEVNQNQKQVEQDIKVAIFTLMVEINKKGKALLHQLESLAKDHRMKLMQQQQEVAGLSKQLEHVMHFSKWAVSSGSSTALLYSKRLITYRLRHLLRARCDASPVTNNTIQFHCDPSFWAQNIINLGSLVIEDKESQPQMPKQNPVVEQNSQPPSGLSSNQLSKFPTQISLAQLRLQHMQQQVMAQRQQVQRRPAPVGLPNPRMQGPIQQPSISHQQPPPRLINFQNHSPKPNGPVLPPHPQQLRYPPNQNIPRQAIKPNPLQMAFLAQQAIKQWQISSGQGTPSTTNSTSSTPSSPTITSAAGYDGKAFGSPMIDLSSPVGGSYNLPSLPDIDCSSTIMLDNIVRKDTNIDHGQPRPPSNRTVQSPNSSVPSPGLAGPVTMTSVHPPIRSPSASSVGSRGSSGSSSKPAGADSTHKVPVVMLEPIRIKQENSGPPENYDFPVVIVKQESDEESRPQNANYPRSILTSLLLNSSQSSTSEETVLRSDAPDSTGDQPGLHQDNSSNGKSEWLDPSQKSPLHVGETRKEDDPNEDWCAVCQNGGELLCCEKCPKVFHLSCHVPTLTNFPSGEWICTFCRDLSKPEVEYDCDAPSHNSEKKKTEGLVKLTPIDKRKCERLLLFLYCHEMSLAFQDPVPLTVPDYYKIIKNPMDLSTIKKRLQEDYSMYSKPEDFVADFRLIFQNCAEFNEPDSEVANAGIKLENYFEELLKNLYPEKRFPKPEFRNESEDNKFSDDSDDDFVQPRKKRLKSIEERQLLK
Particulars: Compound concentration 20.0 uM, Protein concentration 2.0 uM, Result type QC Liability.
Broadly, the ΔTm is the change in melting temperature against a reference sample. `C[C@H](CCC(=O)O)[C@H]1CC[C@H]2[C@@H]3CC[C@@H]4C[C@H](O)CC[C@]4(C)[C@H]3C[C@H](O)[C@]12C`: the ΔTm is -3.23 °C.
For the compound `COc1ccc(C(=O)N[C@H](C)c2cccc(C(=O)Nc3nc4c(s3)CN(C)CC4)c2)cc1C`, the ΔTm is -2.54 °C.
As for `Nc1nccc(-c2c(-c3ccc(F)cc3)ncn2C2CCN(Cc3ccon3)CC2)n1`, the figure is -2.27 °C; as for `c1ccc2c(c1)SCc1c-2[nH]c2ccccc12`, -7.68 °C; as for `CCOC(=O)Nc1ccc2c(c1)N(C(=O)CN(CC)CC)c1ccccc1CC2`, -1.69 °C.
As to `Cc1ccc(-n2nc(C(C)(C)C)cc2NC(=O)Nc2ccccc2F)cc1`, the ΔTm is -1.64 °C.
Take `C=CC1C[C@]1(NC(=O)[C@@H]1C[C@@H](Oc2cc(-c3csc(NC(=O)C(C)C)n3)nc3c(Br)c(OC)ccc23)CN1C(=O)[C@@H](NC(=O)OC1CCCC1)C(C)(C)C)C(=O)O` (some centres undefined): the thermal shift (ΔTm) came out at 2.85 °C.
For `Cc1cc([N+](=O)[O-])c(NS(=O)(=O)c2cccc(C(=O)O)c2)cc1-c1cccnc1` the value was -2.82 °C; for `Cc1cc(-c2cc3ncccc3c(OC[C@H]3CCCNC3)n2)ccc1N(C)C`, -2.49 °C; for `COc1ccccc1-c1cc(Nc2cccc(CS(N)(=O)=O)c2)ncn1`, -0.57 °C.
`CN(c1ccc(C(F)(F)F)cc1)S(=O)(=O)c1ccc(C(=O)Nc2nc(-c3ccccn3)cs2)cc1`: the ΔTm came out at 18.6 °C.
As to `CC(C)Nc1ncnc2cc(OCc3cccc([S@@](C)(=N)=O)c3)c(Br)cc12`, the ΔTm was 0.14 °C.
In the case of `C[C@@H]1COCCN1c1cc(=O)n2c(n1)N(Cc1cncc(Cl)c1)[C@H](C(F)(F)F)CC2`, the ΔTm was -0.61 °C.
As to `CCc1ccccc1C(=O)Nc1n[nH]c2c(C)c(F)c(C3C(C#N)=C(C)N(C)C(C)=C3C#N)cc12`, the ΔTm was -0.71 °C.
For `CN[C@@H](C)C(=O)N[C@H](C(=O)N1CCC[C@H]1c1nc(C(=O)c2ccc(F)cc2)cs1)C1CCCCC1` the value was -1.98 °C.
As for `O=C(O)c1ccnc(N2CC(O)(c3ccc(OCc4c(-c5c(Cl)cccc5Cl)noc4C4CC4)cc3Cl)C2)c1`, the thermal shift (ΔTm) is -1.77 °C.
For `CC(C)S(=O)(=O)c1ccccc1Nc1nc(N[C@@H]2CCCN(CCCCCCCNC(=O)COc3cccc4c3C(=O)N(C3CCC(=O)N(C)C3=O)C4=O)C2)ncc1Cl` (some centres undefined) the value was -1.22 °C.
On to `FC(F)c1cncc(-c2ccc3ncc4nnc(C5=CCCOCC5)n4c3c2)c1`, for which the shift in melting temperature (ΔTm) turned out to be 0.23 °C.
As for `CCCCC[C@H](O)/C=C/[C@H]1[C@H](O)CC(=O)[C@@H]1CCCCCCC(=O)O`, the figure is 0.28 °C; as for `Cc1ccc(C(=O)Nc2cc(N3CCN(C)CC3)cc(C(F)(F)F)c2)cc1-n1cc(-c2cnn(C)c2C)nn1`, -1.79 °C; as for `CCCCCCCC/C=C\CCCCCCCC(=O)NCCO`, -2.56 °C.
As to `Cc1nsc(Nc2cnc(C(F)(F)F)cn2)c1C(=O)Nc1ccc(O[C@H]2CCCN(CC(F)(F)F)C2)nc1`, the ΔTm is -2.89 °C.
Turning to `CC1(C)CCN(C(=O)C2CN(c3c4c(nc5ccnn35)CCNCC4)C2)C1`, the ΔTm was 0.23 °C.
As for `CCN(C(=O)CO)[C@H]1CN(/C(=N\C#N)Nc2cccc(OC(F)F)c2)N=C1c1ccc(Cl)c(Cl)c1`, the ΔTm stood at 0.3 °C.
As for `COc1ccc(CSc2nnc(-c3ccc4ncsc4c3)o2)cc1C(F)(F)F`, the figure is -2.33 °C; as for `C[C@@H]1Cc2c([nH]c3ccccc23)[C@@H](c2c(F)cc(/C=C/C(=O)O)cc2F)N1CC(C)(C)F`, -0.62 °C.
Regarding `C=C1/C(=C\C=C2/CCC[C@]3(C)[C@@H]([C@H](C)CCCC(C)(C)O)CC[C@@H]23)C[C@@H](O)C[C@@H]1O`, the thermal shift (ΔTm) is -4.59 °C.
For `Cc1cc2ncnn2cc1Nc1ncc2c(n1)n(C1CCOCC1)c(=O)n2C`, the ΔTm is -4.66 °C.
As to `COCCN(C)c1ccc(NC(=O)/C=C(\C)c2ccc3ccccc3c2)c(C(=O)O)c1`, the ΔTm was -0.91 °C.
Consider `O=C(O)[C@]1(Cc2cccc(Nc3nccs3)n2)CC[C@@H](Oc2cccc(Cl)c2F)CC1`, for which the ΔTm is -1.24 °C.
As for `Clc1ccccc1C(c1ccccc1)(c1ccccc1)n1ccnc1`, the figure is -5.38 °C; as for `CCn1c(=O)c2c(C)c(C(=O)N3CCC(O)CC3)sc2n(CCC(F)(F)F)c1=O`, 0.23 °C; as for `Clc1ccc(-c2nc3sccn3c2/C=N/OCc2ccc(Cl)c(Cl)c2)cc1`, -1.95 °C.
With `CCOC(=O)c1cc2cc(-c3cc(C(=O)NCc4ccc(C(=O)O)cc4)nn3C)ccc2[nH]1`, the ΔTm amounted to 0.44 °C.
With `Nc1ncnc2c1c(COc1cccc(Cl)c1)nn2C1CCOCC1`, the ΔTm was -2.38 °C.
Regarding `O=C1CCCc2[nH]c(-c3ccnc(NCC4CC4)c3)c(Nc3ccccc3)c21`, the ΔTm is -0.08 °C.
With `CC1CNCCc2c1nc1ccnn1c2N1CC(C(=O)N2CCC(C)(C)C2)C1` (centres undefined), the ΔTm stood at 0.37 °C.
Take `CC1=C(C(=O)OCCO)[C@@H](c2ccc(C#N)cc2)NC(=O)N1c1cccc(C(F)(F)F)c1`: the ΔTm stood at 0.4 °C.
In the case of `CCS(=O)(=O)c1cc2cc(C[C@](O)(CC(C)(C)c3ccc(F)cc3C(N)=O)C(F)(F)F)[nH]c2cn1`, the ΔTm stood at 0.37 °C.
